Reference: the supplement of paper PMC11417369
In all, about 25,000 sequences were measured (“ln(normalized median fluorescence intensity)”: median about 9.3, highest 2% from about 10 on). The list comes from a sample in which the highest values are over-represented; it also holds similar and randomly drawn sequences.

tested on: PF3D7_0420300 AP2 domain 1 (GST-tagged); experiment: gcPBM binding intensity (ln(normalized median fluorescence intensity)); higher = stronger DNA binding
Procedure, shortened: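 The binding buffer was 1× PBS containing 1% milk, 0.2 mg/ml BSA, 0.5% salmon testes DNA and 0.03% Triton X-100. In it, GST-tagged P. falciparum DNA-binding domains expressed in E. coli were applied for 1 h to an Agilent 4 × 180k array of primer-extended double-stranded 36-bp intergenic genomic probes plus negative controls. Binding intensity, read with Alexa488 anti-GST antibody and a 488 nm scan, is the highest Masliner-normalised natural-log median intensity across replicate spots of either probe orientation.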

| Sequence | gcPBM binding intensity (ln) |
| --- | --- |
| AATATAAACAAACACACACACATATATATATATATT [CACACA_site5592] | 10.1 |
| AAAAAAAAAAAACACACACACACACCCATATATAAA [CACACA_site1170] | 10.2 |
| AAAAAAAAAAAACACACACACACACCCATACATACA [CACACA_site707] | 10.2 |
| ACCTATATAAATTATACACACAAATATAAATATATA [CACACA_site2843] | 9.66 |
| TTTTCAAAATAATATTATATCAAATGCTAAAAAGAA [TGCATGCA_negctrl_site588] | 8.96 |
| TATATACATAAAATTTGTACATATATATATATATAT [XGTACX_site3214] | 9.28 |
| CCTTTATATTATAAAAGTACATAATATTTTATAAGT [XGTACX_site1629] | 8.96 |
| AAAAAAAATACATACACACACACACCCACATATATA [CACACA_site3561] | 10.1 |
| AAAGATAAAAAAAGTACACACACACCGATATATATA [CACACA_site9006] | 10.2 |
| CATACACCCATACATACACACATACATACACCCATA [CACACA_site5124] | 9.78 |
| TACAATCTAAAATACACACACACAAACATATATTTA [CACACA_site3702] | 10.2 |
| TAAAAGTTGAAGCACACACACAAAAGAAATACAATA [CACACA_site6649] | 10.1 |
| TACATACAGAAACACACACACACATATATATATATA [CACACA_site2919] | 10 |
| AACAAAAAAACAAACACACACACACCCATATATATA [CACACA_site3652] | 9.98 |
| CACAAAAAAAATTATACACACACACCCATATATATA [CACACA_site8255] | 9.99 |
| ATTTTTATACGTTTTTTTTTTTTTTTTTTTTATTTA [CACACA_negctrl_site1142] | 9.62 |
| TATAAAATTTTTAAAAGTACATATTTTACATAATAC [XGTACX_site2193] | 9.1 |
| CTATACAATAAAAATTGTACATACATATATGTTATA [XGTACX_site5309] | 9.17 |
| GCTCAATTTTTGGGTACACACAAATGTATAAGAATA [CACACA_site7178] | 9.22 |
| AGGCTCATTTTTTTTAGTACATCAAAAAAAAAAAAA [TGCATGCA_negctrl_site591] | 8.7 |
| AATACATACAGACACACACACACATATAAATAAATA [CACACA_site7642] | 10.2 |
| TACATACACAGACACACACACATATAAATATAAATA [CACACA_site7641] | 9.95 |

| Sequence | gcPBM binding intensity (ln) |
| --- | --- |
| TATAATAATCCACAAGCACACACACCCACATATATA [CACACA_site8343] | 9.93 |
| CACAATGGTTTATATACACACTGTTGCAAATTCTTC [CACACA_site5659] | 9.45 |
| TTGTAAGAAAAACACACACACACATATATATATATA [CACACA_site795] | 9.95 |
| TGTGTCAAGTTTAATAAACGCATATAATATATATGA [CACACA_negctrl_site607] | 8.93 |
| CATATTAAAAATACATGTACATATATATTTAATATA [XGTACX_site8580] | 9.08 |
| AGAATGGTTTATAAAGGTACGTAATTTTTAATTTTA [XGTACX_site383] | 9.06 |
| AAATGTACAGGACGCACACACATATTTATATTTATA [CACACA_site7689] | 9.67 |
| AATTTTTTTTTTTTTTTTTTTTATATATGTGTGTGT [XGTACX_negctrl_site129] | 9.74 |
| TTTATTTTATCATTTGCACACGCACGCCCACATAAA [CACACA_site353] | 9.4 |
| ACATCAAGAATTATTAAGAATACGGATAGATAAAAT [GTGCAC_negctrl_site261] | 9.4 |
| TTATTACGAACTCTGCAACATATATAAATAAATAAA [CACACA_negctrl_site44] | 8.86 |
| AAAAAAAAAAAAAAAAAAAAAAAAAAATGAGATACA [GTGCAC_negctrl_site160] | 9.13 |
| TACATACATACATACATACACACATATATATATATA [CACACA_site1996] | 9.45 |
| AAGAGAAATGGGCACACACACACATATTATAGATAT [CACACA_site6828] | 10.2 |
| TCAAGAGTTATATAAACACACATACATACAGACATA [CACACA_site6998] | 9.6 |
| TGGTAATACACATACACACACACATACACATATATA [CACACA_site7312] | 10.2 |
| TATATTTATTTATATACACACACTTGTATAAAAAAT [CACACA_site2036] | 9.4 |
| AAATTTGGCAAACACACACACACACCCACAGAGACA [CACACA_site4490] | 10.3 |
| TATATATATATTTATACACACACATATATTTATATA [CACACA_site8054] | 9.59 |
| TACATACACGGACACACACACATATATATATATATA [CACACA_site5883] | 9.95 |
| AATAATGAATACACATGTACAAAAATTTTTCTTACT [XGTACX_site1962] | 9.41 |
| AAATTAATTAAATATACACACATATATAAATATATA [CACACA_site391] | 9.38 |
